Inconclusive results are not listed. Unmarked numbers belong to inactive results. Calls of active or inactive are those of the source. Calls follow the shape of the full dose curve.
% is scaled to controls: 0 for no effect and ±100 for the full control effect.

A short description of the test: qHTS assay to identify small molecule agonists of the hypoxia (HIF-1) signaling pathway - cell viability counter screen (AID 1224844). Also: nearly all actives have a fitted effect of over 50% in size. Conditions: HRE-bla ME-180 viability, CellTiter-Glo luminescence, 17 h; series mostly up to 76.8 µM. From the text:
National Center for Advancing Translational Sciences [NCATS]
NIH Chemical Genomics Center [NCGC]
U.S. Environmental Protection Agency [EPA]
National Institutes of Environmental Health Sciences [NIEHS]
National Toxicology Program [NTP]
U.S. Food and Drug Administration [FDA]
Hypoxia-inducible factor-1 (HIF-1) is the major hypoxia-regulated transcription factor that controls cellular responses to low oxygen concentration. HIF-1 is composed of two subunits: hypoxia responsive HIF-1-alpha and constitutively expressed HIF-1-beta, which is also known as aryl hydrocarbon receptor nuclear translocator. During hypoxic conditions, HIF-1-alpha heterodimerizes with HIF-1-beta and translocates into the nucleus where the HIF-1 complex binds to the hypoxia-response element (HRE) and activates expression of target genes such as VEGF (vascular endothelial growth factor). The HIF-1 pathway is essential to normal growth and development, and is involved in the pathophysiology of cancer, inflammation, and ischemia.
Using a beta-lactamase reporter-gene under control of the hypoxia response element, a cell-based assay [CellSensor(TM) HRE-bla ME-180 from Life Technologies, Carlsbad, CA] was used to measure hypoxia-induced signaling. Tox21 10K library compounds were measured for their ability to induce the reporter gene activity. The cytotoxicity of the Tox21 compound library against HRE-bla ME-180 cell line was tested in parallel by measuring cell viability using CellTiter-Glo assay (Promega, Madison, WI) in the same assay wells.
Tox21 Assay Protocol Summary:
HRE-bla ME-180 cells were dispensed at 2,000 cells per well in 6 uL of assay medium containing 0.5% dialyzed FBS into black wall/clear-bottom 1536-well plates using a Multidrop Combi (Thermo Scientific, Waltham, MA) dispenser. After the assay plates were incubated at 37C and 5% CO2 for 5 hrs, 23 nL of compounds dissolved in DMSO, positive controls or DMSO only was transferred to each well of the assay plate using a Pintool station (Kalypsys, San Diego, CA). The assay plates were incubated at 37C and 5% CO2 for 17 hrs. One uL of LiveBLAzerTM B/G FRET substrate (CCF4-AM) (Life Technologies) was added to each well using a Flying Reagent Dispenser (FRD, Aurora Discovery, San Diego, CA). After 2 hr incubation at room temperature, fluorescence intensity (405 nm excitation, 460 nm and 530 nm emissions) was measured using an Envision plate reader (PerkinElmer, Shelton, CT). For cytotoxicity, 4 ul/well of CellTiter-Glo reagent was added into the assay plates using an FRD. After 30 min incubation at room temperature, the luminescence intensity was measured using a ViewLux plate reader (PerkinElmer).
(In general: qHTS replaces the single test concentration by a dilution series.)
Regarding `CCOC(=O)CN1CCCC1=O`, the outcome was inactive. The same measure, in the same setting: to `C/C=C(\C)C(=O)OC/C=C(\C)CCC=C(C)C` belongs “inactive”. For the molecule `C=CC(=O)OCCOCCOCC`, the outcome was inactive. Consider `OCCC(F)(F)C(F)(F)C(F)(F)C(F)(F)C(F)(F)C(F)(F)F`, for which the molecule was classed as inactive.

As to `CC[N+](C)(CC)CC`, the result was inactive. As for `N[C@H]1C(O)O[C@H](CO)[C@@H](O)[C@@H]1O` (stereo not given in full), the call was inactive. On the same count and under the same terms, the same measure for `COC(=O)C(c1ccccc1Cl)N1CCc2sccc2C1` (stereo not given): “inactive”. The same measure, in the same setting: to `CCC(C)c1nccnc1OC` (stereo not given) belongs “inactive”; to `C=CCn1cc[n+](C)c1`, “inactive”. On the same count and under the same terms, to `NNC(=O)CCCCC(=O)NN` belongs “inactive”. In the case of `Cc1ccc(OC(=O)CC(C)C)cc1`, the call was inactive. The same measure, in the same setting: the same measure for `O=C1Nc2ccccc2C1=O`: “inactive”; for `O=C1c2ccccc2C(=O)N1CO`: “inactive”.

Regarding `N#Cc1ccccc1C#N`, the molecule was called inactive. The same measure, in the same setting: to `COc1cnc(NS(=O)(=O)c2ccc(N)cc2)nc1` belongs “inactive”; to `COC(C)(C)CC(C)=O`, “inactive”; to `COC(=O)N/N=C/c1c[n+]([O-])c2ccccc2[n+]1[O-]`, “inactive”. Still for that read-out and setting: to `CCCC[O][Al]([O]CCCC)[O]CCCC` belongs “inactive”; to `CCCCN1C(=O)c2ccccc2C1=O`, “inactive”; to `O=C(OOC(=O)c1ccccc1)c1ccccc1`, “inactive”.

As for `N#Cc1cc(NC(=O)C(=O)O)c(Cl)c(NC(=O)C(=O)O)c1`, the outcome was inactive. Still for that read-out and setting: the same measure for `COc1cc(NS(=O)(=O)c2ccc(N)cc2)ncn1`: “inactive”. The same measure, in the same setting: the same measure for `C/C(Cl)=C/CCl`: “inactive”. `C=C(C)C(=O)OCCOC1CC2CC1C1C=CCC21` (stereo not given): the outcome was inactive. On the same count and under the same terms, to `CC(C)(Sc1cc(C(C)(C)C)c(O)c(C(C)(C)C)c1)Sc1cc(C(C)(C)C)c(O)c(C(C)(C)C)c1` belongs “inactive”. Consider `CCCCCCCCCCCCCCCC/C=C/C1CC(=O)OC1=O` (stereo not given), for which the outcome was inactive. On to `C=CCCCCCCCCCCCCCC`, for which the activity change, negative = cytotoxicity was -3.81% [at 15.8 µM]. For the molecule `C/C=C/C(=O)CCCC`, the call was inactive. Still for that read-out and setting: the same measure for `Nc1ccc(C(=O)NCC(=O)O)cc1`: “inactive”; for `O=C(O)COc1ccc2ccccc2c1`: “inactive”.

For `C/C(=N\O)c1ccc(OCC(=O)N2CCCCC2)cc1`, the molecule was classed as inactive.

On to `C=CCN(CC=C)CC=C`, for which the outcome was inactive.

`CC1=C(O)C(=O)CO1`: the molecule was classed as inactive. Same read-out and setting: the same measure for `C[C@]12C=CC(=O)C=C1[C@@H](F)C[C@@H]1[C@@H]2[C@@H](O)C[C@@]2(C)[C@H]1CC[C@]2(O)C(=O)CO`: “inactive”; for `CCCCN=C(N)N=C(N)N`: “inactive”; for `CCN(CC)CC(=O)Oc1ccc(NC(C)=O)cc1`: “inactive”.

For `CCCC(=O)C(CC)Sc1ccoc1C` (stereo not given), the molecule was classed as inactive. Consider `CC(C)(C)C(=O)CC(=O)C(C)(C)C`, for which the call was inactive. On the same count and under the same terms, to `COc1cc2nc(N3CCN(C(=O)C4CCCO4)CC3)nc(N)c2cc1OC` (stereo not given) belongs “inactive”; to `COC(=O)c1c(C)cc(O)c(C)c1O`, “inactive”.

For the origin of these results see PubChem BioAssay (Tox21).
